Compounds without any hit were thinned out: in the full panel of roughly 83,000, 20% have a hit.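 For each line, cells grew in 96-well plates with the test compound present at a single concentration for 48 hours.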 Unmarked numbers belong to inactive results. The source made the active and inactive calls. The calls were made as follows: active = growth percent below 10; inactive = the rest.
Test system: NCI-H23 lung
Experiment: NCI-60 one-dose screen, 48 h (100 = growth as untreated, 0 = no growth, -100 = all killed)
Conditions: 10 µM unless noted

Row | Structure (SMILES) | growth [%]
1 | CCO/C=N/C1=C(C#N)C(c2ccc(F)cc2)c2sc3c(C)cccc3c2O1 (stereo unspecified) | 27.1
2 | COc1cc(-c2nc(SC(C)C)n(C(C)C)c(=O)c2C#N)ccc1OCc1ccccc1 | 85
3 | CCCCCc1ccc(S(=O)(=O)Nc2cccc(-c3csc(NCCN4CCN(C)CC4)n3)c2)cc1 | 84

Test system: NCI-H226 lung
Experiment: as above
Conditions: 10 µM unless noted

Row | Structure (SMILES) | growth
4 | CN1CCN(Cc2ccc(NC(=O)c3cncc(C#Cc4cnc5ccc(NCCCO)nn45)c3)cc2C(F)(F)F)CC1 | -10.1% (active)
5 | COC(=O)c1[nH]nc2c1C1(C(=O)N(C)c3ccccc31)C(C#N)=C(N)O2 (stereo unspecified) | 99.2%
6 | O=C(Cn1cc(-c2ccccc2)nn1)Nc1nc(-c2ccc(Cl)cc2)cs1 | 106%
7 | COc1cc(OC)c(S(N)(=O)=O)cc1C(C)=O | 103%
8 | COc1ccccc1N1CCN(C2=CC(=O)C(C)=C(C)C2=O)CC1 | 96.9%
9 | NC(N)=Nc1ccc(Oc2cccc(Nc3ccc(Br)c(C(F)(F)F)c3)c2)cn1 | -78.1% (active)
10 | Cn1ccnc1C(=O)/C=C/c1ccc(CNC(=O)c2ccc(F)cc2)cc1 | 51.7%
11 | Cc1c(Cl)cccc1S(=O)(=O)Nc1ccc2c(c1)C(=O)N(C1CCC(=O)NC1=O)C2=O (stereo unspecified) | 66.6%
12 | NS(=O)(=O)c1ccc(-n2cc(-c3cccc(NC(=O)c4ccc(N5CCOCC5)c(C(F)(F)F)c4)c3)nn2)cc1 | 15.5%
13 | CCc1cccc2c3c(sc12)C(c1ccc(OC)cc1)C(C#N)=C(/N=C/c1ccc(Cl)cc1)O3 (stereo unspecified) | 41.2%
14 | Nc1ncc(-c2ccc3ncnc(N4CCc5cc(F)c(F)cc54)c3c2)cn1 | 29.1%
15 | COc1c(N2CC3CCCNC3C2)c(F)cc2c(=O)c(C(=O)N/N=C/c3ccc(Br)cc3)cn(C3CC3)c12 (stereo unspecified) | 91.4%
16 | O=C(NNc1nc2cc(F)c(F)cc2n2c(CN3CC4CNCC4C3)ccc12)c1ncccn1 (stereo unspecified) | 10.6%
17 | COc1ccc(/C=C(\C#N)C(=O)N2c3ccccc3Sc3ccc(SC)cc32)cc1F | 88.8%
18 | Cc1ccc(NC(=O)CNc2cc(C(N)=O)cc(F)c2C)c(Cl)c1 | 80.5%
19 | CNC(=O)c1cc(Oc2ccc3nc(NC(=O)c4cccc(OC(F)(F)F)c4)sc3c2)ccn1 | 26.5%
20 | O=C1CCCC2=C1C(c1c[nH]c3ccc(Br)cc13)Cc1cc(Br)ccc1N2 (stereo unspecified) | 68.8%

Row | Structure (SMILES) | growth
21 | COc1cc2oc(-c3cccc(C(=O)N[C@@H](CC(C)C)C(=O)OC(C)(C)C)c3)cc(=O)c2c(OC)c1OC | 72.6%
22 | NC(N)=Nc1ccc(Nc2cccc(Nc3ccc(Cl)c(C(F)(F)F)c3)c2)cn1 | 24.4%
23 | CC(=O)c1nnn(-c2c(C(=O)n3nc(C)cc3C)sc(=S)n2-c2ccccc2)c1C | 95.7%
24 | CS(=O)(=O)Nc1cc(-c2ccc3ncc(C#N)c(N[C@H](CO)c4ccccc4)c3c2)cnc1Cl | 56.2%
25 | COc1ccc(C(=O)CSc2nc3c(c(Nc4ccc(S(N)(=O)=O)cc4)n2)CCCC3)cc1 | 98%
26 | CCn1c(SCC(=O)Nc2cccc(C(=O)/C=C/c3ccc(Br)cc3)c2)nc2ccccc2c1=O | 88.9%
27 | N#Cc1c(Nc2ccccc2)nn2c(-c3ccc([N+](=O)[O-])cc3)ccnc12 | 104%
28 | O=C(CCn1c[n+](CC(=O)c2ccc(-c3ccccc3)cc2)c2ccccc21)Nc1cccc2cccnc12 | 57%
29 | COc1ccc(OC)c(-c2nc(SCC(=O)c3ccc(Br)cc3)nc(Nc3ccc(S(N)(=O)=O)cc3)c2C#N)c1 | 50%
30 | FC(F)(F)c1cc(Nc2cccc(Oc3ccc(NC4=NCCN4)nc3)c2)ccc1Cl | 41.9%
31 | CCO/C=N/C1=C(C#N)C(c2ccc(OC)cc2)c2sc3c(CC)cccc3c2O1 (stereo unspecified) | 61.8%
32 | COc1ccc2c(c1)c(CC(=O)[Se]CCC#N)c(C)n2C(=O)c1ccc(Cl)cc1 | -53.6% (active)
33 | CN(C)CCN(C)c1ccc2ncc(C#Cc3cncc(C(=O)Nc4ccc(CN5CCN(C)CC5)c(C(F)(F)F)c4)c3)n2n1 | 64.3%
34 | NC(=O)c1c(NC(=O)c2ccccc2C(F)(F)F)sc2c1CCC(=O)C2 | 37.9%
35 | NC(N)=Nc1ccc(Oc2cccc(NC(N)=Nc3ccc(I)cc3F)c2)cc1 | 88.2%
36 | COc1ccc(CCOc2cc3c(cc2OC)CCN(C(=O)NCc2cocn2)C3c2ccc(C)cc2C)cc1 (stereo unspecified) | 34.3%

Source: PubChem BioAssay (NCI)
